{
  "source": "PubChem BioAssay (Tox21)",
  "note": "Where “and” joins values, the source holds several entries; their conditions need not be identical. Equal values may be shown once. Results filed as inconclusive are left out. A call without a number means that no potency is given here. Some structures have more than one record in an assay (separate samples or runs), and their calls can disagree. Calls of active or inactive are those of the source. Calls come from the whole dose curve; as a rule, active = well fitted cell-killing curve with a large enough effect in the repeat runs; inconclusive = weak or mixed curves; inactive = no such curve, though single readings can be large or run the other way. Potency is the fitted concentration of half-maximal effect.",
  "data": [
    {"experiment": "qHTS assay to identify small molecule agonists of the peroxisome proliferator-activated receptor delta (PPARd) signaling pathway - cell viability counter screen (AID 743211); note: nearly all actives have a fitted effect of over 55% in size", "conditions": "PPARd-bla HEK293H viability, CellTiter-Glo luminescence, 17 h; series mostly up to 62.6 µM", "description": "U.S. Tox21 Program National Center for Advancing Translational Sciences [NCATS] NIH Chemical Genomics Center [NCGC] U.S. Environmental Protection Agency [EPA] National Institutes of Environmental Health Sciences [NIEHS] National Toxicology Program [NTP] U.S. Food and Drug Administration [FDA] Tox21 Assay Overview: The peroxisome proliferator-activated receptors (PPARs) are lipid-activated transcription factors of the nuclear receptor superfamily with three distinct subtypes namely PPAR alpha, PPAR delta (PPARd) and PPAR gamma. All these subtypes heterodimerizes with Retinoid X receptor (RXR) and have different physiological functions. […] To identify the compounds that activate PPAR-delta signaling, GeneBLAzer PPAR delta UAS-bla HEK293H cell line (Invitrogen, Carlsbad, CA, USA) containing a beta-lactamase reporter gene under the control of an Upstream Activator Sequence (UAS) was used to screen the Tox21 compound library. The cytotoxicity of the Tox21 compound library against the PPARd-bla cell line was tested in parallel by measuring the cell viability using CellTiter-Glo assay (Promega, Madison, WI) in the same wells.\nTox21 Assay Protocol Summary: PPARd-bla cells were dispensed at 3000 cells/6uL/well in 1536-well black wall/clear bottom plates using a Multidrop Combi (Thermo Fisher Scientific, Waltham, MA) dispenser. After the assay plates were incubated at 37 C and 5% CO2 for 5 h, 23 nL of compounds dissolved in DMSO, positive controls or DMSO only was transferred to the assay plate by a Pintool station (Kalypsys, San Diego, CA). The assay plates were incubated at 37C for 17 h. After 1 uL of LiveBLAzerTM B/G FRET substrate was added using a Bioraptr Flying Reagent Dispenser (FRD) workstation (Beckman Coulter, Indianapolis, IN, USA), the plates were incubated at room temperature for 2 h, and fluorescence intensity was measured by an Envision plate reader (PerkinElmer, Shelton, CT). For cell viability readout that measures cytotoxicity, 3 ul/well of CellTiter-Glo reagent was added into the assay plates using a Bioraptr FRD. After 30 min incubation at room temperature, the luminescence intensity in the plates was measured using a ViewLux plate reader (PerkinElmer).", "values": [
      {"smiles": "Cc1cccc(O)c1C", "Potency": "inactive"},
      {"smiles": "c1ccc2n[nH]nc2c1", "Potency": "inactive"},
      {"smiles": "CC(=O)Nc1ccc(C(=O)CCl)cc1", "Potency": "inactive and 49 µM (active)"},
      {"smiles": "CC(COc1ccccc1)N(CCCl)Cc1ccccc1", "note": "(stereo not given)", "Potency": "inactive"},
      {"smiles": "CC(C)C(=O)c1c(C(C)C)nn2ccccc12", "Potency": "inactive"},
      {"smiles": "CC(C)CCOC(=O)c1ccc(N(C)C)cc1", "Potency": "inactive"},
      {"smiles": "COC(=O)[C@H]1[C@H]2C[C@@H]3c4[nH]c5cc(OC)ccc5c4CCN3C[C@H]2C[C@@H](OC(=O)c2cc(OC)c(OC)c(OC)c2)[C@@H]1OC", "Potency": "17.9 µM (active)"},
      {"smiles": "COC(=O)c1cccc(C(=O)OC)c1", "Potency": "inactive"},
      {"smiles": "CCCCOCCOC(=O)c1ccccc1C(=O)OCCOCCCC", "Potency": "47.9 µM (active) and inactive"},
      {"smiles": "CNC1(C)C2CCC(C2)C1(C)C", "note": "(stereo not given)", "Potency": "inactive"},
      {"smiles": "Cc1cc(C(C)(C)C)c(O)c(C(C)(C)C)c1", "Potency": "43.8 µM (active) and inactive"},
      {"smiles": "O=C(Cl)c1cccc(C(=O)Cl)c1", "Potency": "inactive"},
      {"smiles": "CC1COC(=O)O1", "note": "(stereo not given)", "Potency": "inactive"},
      {"smiles": "CCCCCC(=O)O[C@]1(C(C)=O)CC[C@H]2[C@@H]3CCC4=CC(=O)CC[C@]4(C)[C@H]3CC[C@@]21C", "Potency": "48.6 µM (active) and 29.8 µM (active)"},
      {"smiles": "O=C1CC2(CCCC2)CC(=O)N1CCCCN1CCN(c2ncccn2)CC1", "Potency": "inactive"},
      {"smiles": "CCOC(=O)C(C)C(C)=O", "note": "(stereo not given)", "Potency": "inactive"},
      {"smiles": "CCOc1ccccc1C(N)=O", "Potency": "inactive"},
      {"smiles": "COC(=O)/C=C/c1ccccc1", "Potency": "inactive"},
      {"smiles": "Nc1ccc2cc3ccccc3cc2c1", "Potency": "inactive"},
      {"smiles": "CCN1CCCC1CNC(=O)c1cc(S(=O)(=O)CC)c(N)cc1OC", "note": "(stereo not given)", "Potency": "inactive"},
      {"smiles": "CC(=O)O[C@]1(C(C)=O)CC[C@H]2[C@@H]3C[C@H](C)C4=CC(=O)CC[C@]4(C)[C@H]3CC[C@@]21C", "Potency": "inactive"},
      {"smiles": "C=CS(=O)(=O)O", "Potency": "inactive"},
      {"smiles": "CCCC(=O)c1ccccc1", "Potency": "inactive"},
      {"smiles": "O=Cc1ccc(Cl)cc1", "Potency": "inactive"},
      {"smiles": "O=C1NCC2(CCN(CCc3ccccc3)CC2)O1", "Potency": "inactive"},
      {"smiles": "OCCN1CCNCC1", "Potency": "inactive"},
      {"smiles": "C=C(C)C(=O)O", "Potency": "inactive"},
      {"smiles": "CC(C)(C)NCC(O)c1cc(O)cc(O)c1", "note": "(stereo not given)", "Potency": "inactive"},
      {"smiles": "C1COC(NC(C2CC2)C2CC2)=N1", "Potency": "inactive"},
      {"smiles": "NC(Cc1ccc(Cl)cc1)C(=O)O", "note": "(stereo not given)", "activity change, negative = cytotoxicity": "4.79% [at 0.55 µM] (inactive)"},
      {"smiles": "CCc1cc(C(C)(C)C)c(O)c(C(C)(C)C)c1", "Potency": "inactive"},
      {"smiles": "Cc1cc(OCCOCC[N+](C)(C)Cc2ccccc2)ccc1C(C)(C)CC(C)(C)C", "Potency": "21.7 µM (active) and 11.9 µM (active)"},
      {"smiles": "Oc1c(Cl)cc(Cl)c(Cl)c1Cc1c(O)c(Cl)cc(Cl)c1Cl", "Potency": "27.5 µM (active) and 13.3 µM (active)"},
      {"smiles": "Cc1ccnc2c1NC(=O)c1cccnc1N2C1CC1", "Potency": "inactive"},
      {"smiles": "C=CC(=O)OCCCCCCOC(=O)C=C", "Potency": "49.6 µM (active)"},
      {"smiles": "O=C(Nc1ccccc1SSc1ccccc1NC(=O)c1ccccc1)c1ccccc1", "Potency": "19.6 µM (active) and 12.3 µM (active)"},
      {"smiles": "CC1=C(C=O)C(C)(C)CC=C1", "Potency": "inactive"},
      {"smiles": "BrC1CCC(Br)C(Br)CCC(Br)C(Br)CCC1Br", "note": "(stereo not given)", "Potency": "26.1 µM (active)"},
      {"smiles": "O=c1n(CC2CO2)c(=O)n(CC2CO2)c(=O)n1CC1CO1", "note": "(stereo not given)", "Potency": "inactive"},
      {"smiles": "CC(=O)OCCOCCOCCOC(C)=O", "Potency": "inactive"}
    ]}
  ]
}
